# Data: PubChem BioAssay (NCI)
# About 83,000 compounds went through this panel and 20% of them were active in at least one assay; those are over-represented in the sample as a whole.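 Note: values are percent growth. 100 is the growth of untreated cells, values between 100 and 0 indicate rising inhibition; between -100 and 0 indicates cell death.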 Unmarked numbers belong to inactive results. The calls were made as follows: active = growth percent below 10; inactive = the rest.
# Test system: UO-31 renal
# Assay: NCI-60 one-dose screen, 48 h (100 = growth as untreated, 0 = no growth, -100 = all killed)
# Conditions: 10 µM unless noted
row,Structure (SMILES),growth [%]
1,CCN(CC)CCOc1ccccc1-n1c(C)ccc1-c1ccccc1,55.2
2,Cn1cc(-c2csc(-c3c[nH]c4ncccc34)n2)c2cc(Br)cnc21,28.8
3,COc1ccc(/C=C2\NC(=S)NC2=O)cc1,73.6
4,Nc1ccccc1-c1ccc([N+](=O)[O-])cc1,43.3
5,Cc1cc(NC(=O)c2ccc(N)cc2)ccc1N=Nc1ccc2c(O)c(N=Nc3ccc(Cl)c(S(=O)(=O)O)c3)c(S(=O)(=O)O)cc2c1,79.5
6,CC[N+](CC)(CCOCCOCC[N+](CC)(CC)Cc1ccc([N+](=O)[O-])cc1)Cc1ccc([N+](=O)[O-])cc1,68.5
7,CCC(c1ccccc1)c1noc(CCN(CC)CC)n1 (stereo not given),85.5
8,CC(=O)Nc1ccc2c(c1)Cc1c(F)c(F)c(F)c(F)c1-2,58.1
9,OC(Cc1cccnc1)c1ccccc1 (stereo not given),93.3
10,C/C(=N/N=C(N)N)c1ccc(N)cc1,69.8
11,O=C(O)c1ccccc1C(=O)OC1CCCC2CCCC21 (stereo not given),104
12,CN1CCCC1c1cccnc1 (stereo not given),97
13,COc1c(O)cc2oc3cc(O)c(CC=C(C)C)c(O)c3c(=O)c2c1C/C=C(\C)CCC=C(C)C,58.3
14,Nc1nc(SCc2ccccc2Cl)c(-c2ccccc2)c(SCc2ccccc2Cl)n1,69.9
15,CO[C@H]1/C=C/O[C@@]2(C)Oc3c(C)c(O)c4c(O)c(c(/C=N/N5C(C)CN(Cc6ccccc6)CC5C)c(O)c4c3C2=O)NC(=O)/C(C)=C\C=C\[C@H](C)[C@H](O)[C@@H](C)[C@@H](O)[C@@H](C)[C@H](OC(C)=O)[C@@H]1C (stereo not given in full),34.1
